From PubChem BioAssay (Tox21)
Records with an inconclusive call do not appear. Active and inactive are the calls of the source. Unless noted, the call rests on the fitted dose curve; in most records, active means well fitted curve in the direction sought with a large enough effect in the repeat runs; inconclusive means weak or mixed curves; inactive means no such curve, though single readings can be large; an effect the other way counts as inactive or inconclusive.

Columns and labels:
[1] = qHTS assay for small molecules that induce genotoxicity in human embryonic kidney cells expressing luciferase-tagged ATAD5 (AID 651632); further: nearly all actives have a fitted effect of over 15% in size
Method in brief: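 Reporter cells (HEK293T) express luciferase-tagged ATAD5, a protein that accumulates after DNA damage. Treat 16 hr at 37C/5% CO2, add Amplite, wait 30 min at RT, and read luminescence.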

[2] = qHTS assay for small molecule agonists of the p53 signaling pathway - cell viability (AID 651633; calls by dose curve;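 further: p53RE-bla HCT reporter cells with a stable beta-lactamase p53 reporter; series mostly up to about 83 µM; nearly all actives have a fitted effect of over 30% in size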)
Method in brief: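 p53RE-bla cells, seeded at 4,000 per well and rested 5 h at 37 C/5% CO2, received compounds in DMSO for 16 h at 37 C. CellTiter-Glo was then added, and luminescence was read after 30 min at room temperature to gauge cytotoxicity.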

[3] = qHTS assay for small molecule disruptors of the mitochondrial membrane potential - cell viability (AID 720634; calls by dose curve;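 further: human HepG2 liver cancer cells; series mostly up to about 83 µM; nearly all actives have a fitted effect of over 20% in size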)
Method in brief: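 Measuring cytotoxicity alongside mitochondrial potential, the screen quantified ATP by luminescence in HepG2 cells after 1 hr compound incubation and a 30 min room-temperature CellTiter-Glo step.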

[4] = qHTS assay to test for compound auto fluorescence at 535 nm (green) in HepG2 cells (AID 720675)
[5] = qHTS assay to test for compound auto fluorescence at 590 nm (red) in HEK293 cells (AID 720679)
Method in brief: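 Using HEK293 cells at 2,000 per well, the screen added 23 nL of each compound after cell attachment and incubated overnight (37C, 5% CO2). The plate reader then captured red-label fluorescence, Ex/Em 540/590nm.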

[6] = qHTS assay to test for compound auto fluorescence at 460 nm (blue) in HEK293 cell free culture (AID 720681)
Method in brief: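 Test compounds were pinned into cell-free culture medium (DMEM with 10% FBS) and fluorescence was read directly at Ex/Em 405/460 nm. Signals were expressed as fluorescence equivalents of triamterene, with DMSO vehicle as control.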

[7] = qHTS assay to test for compound auto fluorescence at 535 nm (green) in HEK293 cell free culture (AID 720682)
Method in brief: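 Fluorescein serves as the green reference fluorophore; each compound's intrinsic emission at 535 nm (excitation 485 nm) is reported as an equivalent amount of that dye, measured in serum-containing DMEM without cells.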

[8] = qHTS assay to test for compound auto fluorescence at 590 nm (red) in HepG2 cell free culture (AID 720684)
Method in brief: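 Red fluorescence (540 nm excitation, 590 nm emission) was measured after compound transfer into cell-free MEM supplemented with 10% FBS. Values are equivalencies against Rose Bengal sodium.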

[9] = qHTS assay to test for compound auto fluorescence at 460 nm (blue) in HepG2 cell free culture (AID 720685)
Method in brief: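 Compound (23 nL) or DMSO pinned into cell-free MEM with 10% FBS; blue fluorescence read at 405/460 nm excitation/emission, expressed as auto-fluorescence equivalency to triamterene.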

[10] = qHTS assay to test for compound auto fluorescence at 535 nm (green) in HepG2 cell free culture (AID 720686)
[11] = qHTS assay to test for compound auto fluorescence at 460 nm (blue) in HepG2 cells (AID 720687)
Method in brief: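 Cells (2,000/well in MEM with 10% FBS) attached overnight at 37 C, then were exposed to compound or DMSO for 1 hr at 37 C, 5% CO2. Fluorescence read at Ex/Em 405/460 nm, expressed as triamterene-equivalent signal.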

[12] = qHTS assay to identify small molecule antagonists of the androgen receptor (AR) signaling pathway using the MDA cell line - cell viability counter screen (AID 743041; further: nearly all actives have a fitted effect of over 45% in size)
Method in brief: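 MDA-kb2 AR-luc human breast carcinoma cells (MMTV-luciferase, AR/GR responsive) were treated with compounds plus R1881 agonist for 16 h at 37 °C. Viability was read as CellTiter-Fluor fluorescence in the same wells as the reporter assay.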

[13] = qHTS assay to identify small molecule antagonists of the estrogen receptor alpha (ER-alpha) signaling pathway - cell viability counter screen (AID 743074; calls by dose curve;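 further: HEK293 cells carrying ER-alpha-UAS-bla reporter stimulated with 17beta-estradiol; nearly all actives have a fitted effect of over 45% in size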)
[14] = qHTS assay to identify small molecule antagonists of the estrogen receptor alpha (ER-alpha) signaling pathway using the BG1 cell line - cell viability counter screen (AID 743081);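 further: compound given together with 17beta-estradiol as the ER stimulus; series mostly up to about 70 µM; nearly all actives have a fitted effect of over 45% in size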
Aromatase (Homo sapiens) = Aromatase (Homo sapiens) (UniProt P11511); assay: qHTS assay to identify aromatase inhibitors (AID 743083); further: series mostly up to about 70 µM; nearly all actives have a fitted effect of over 55% in size
Aromatase (Homo sapiens), sequence (P11511 whole entry, looked up): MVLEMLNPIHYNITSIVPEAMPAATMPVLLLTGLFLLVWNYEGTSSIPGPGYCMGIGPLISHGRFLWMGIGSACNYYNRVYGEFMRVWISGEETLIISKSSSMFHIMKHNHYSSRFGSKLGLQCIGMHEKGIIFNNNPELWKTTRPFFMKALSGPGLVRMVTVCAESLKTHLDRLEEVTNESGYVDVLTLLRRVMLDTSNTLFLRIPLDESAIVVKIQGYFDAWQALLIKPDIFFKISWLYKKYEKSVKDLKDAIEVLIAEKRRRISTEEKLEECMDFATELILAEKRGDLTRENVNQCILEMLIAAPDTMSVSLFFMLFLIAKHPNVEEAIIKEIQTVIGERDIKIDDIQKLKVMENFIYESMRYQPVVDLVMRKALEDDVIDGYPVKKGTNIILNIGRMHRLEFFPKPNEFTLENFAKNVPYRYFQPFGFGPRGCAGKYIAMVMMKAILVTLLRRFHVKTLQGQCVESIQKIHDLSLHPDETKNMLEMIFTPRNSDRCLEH

[15] = qHTS assay to identify aromatase inhibitors - cell viability counter screen (AID 743084);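 further: cells stimulated with testosterone during compound exposure; nearly all actives have a fitted effect of over 55% in size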
[16] = biological target: Aryl hydrocarbon receptor (Homo sapiens) (UniProt P35869); assay: qHTS assay to identify small molecule that activate the aryl hydrocarbon receptor (AhR) signaling pathway (AID 743085);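 further: HG2L7.5c1 human HepG2 liver cells with stably integrated DRE-driven firefly reporter; series mostly up to about 70 µM; nearly all actives have a fitted effect of over 15% in size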
Aryl hydrocarbon receptor (Homo sapiens), sequence (P35869 whole entry, looked up): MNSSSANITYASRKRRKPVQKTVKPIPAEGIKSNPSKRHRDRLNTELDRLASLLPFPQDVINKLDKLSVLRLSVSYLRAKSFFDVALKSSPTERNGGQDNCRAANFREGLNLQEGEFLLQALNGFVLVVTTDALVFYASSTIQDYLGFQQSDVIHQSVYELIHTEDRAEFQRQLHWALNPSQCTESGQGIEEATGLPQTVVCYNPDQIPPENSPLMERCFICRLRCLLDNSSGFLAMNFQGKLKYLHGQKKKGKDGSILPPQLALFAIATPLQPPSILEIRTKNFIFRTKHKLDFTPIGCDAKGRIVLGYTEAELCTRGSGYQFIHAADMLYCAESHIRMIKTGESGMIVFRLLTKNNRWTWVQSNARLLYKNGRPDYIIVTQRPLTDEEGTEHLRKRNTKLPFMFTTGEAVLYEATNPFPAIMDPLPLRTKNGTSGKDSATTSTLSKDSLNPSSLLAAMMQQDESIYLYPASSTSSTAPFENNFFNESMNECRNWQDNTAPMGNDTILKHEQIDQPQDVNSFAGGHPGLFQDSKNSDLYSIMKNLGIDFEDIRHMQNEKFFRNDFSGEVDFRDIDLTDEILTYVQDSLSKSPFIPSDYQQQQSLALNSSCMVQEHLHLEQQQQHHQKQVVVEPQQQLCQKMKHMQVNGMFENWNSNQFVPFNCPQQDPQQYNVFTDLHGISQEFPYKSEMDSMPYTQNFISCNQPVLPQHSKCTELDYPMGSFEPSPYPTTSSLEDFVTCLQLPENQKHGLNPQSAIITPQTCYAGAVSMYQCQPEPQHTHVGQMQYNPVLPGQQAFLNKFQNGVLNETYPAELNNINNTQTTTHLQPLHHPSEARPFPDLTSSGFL
Method in brief: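 Cell line HG2L7.5c1 (human hepatoma, 20× DRE-luc). Plated, 5 h 37C, compound/DMSO added, 24 h 37C. CellTiter-Fluor 30 min 37C → fluorescence; then ONE-Glo 30 min RT → luminescence.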

[17] = qHTS assay to identify small molecule phospholipidosis (PLD) inducers (AID 1259344; active means well fitted curve in the direction sought with a large enough effect; an effect the other way counts as inactive or inconclusive)
Method in brief: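 HepG2 cells on collagen I, attached 4 h at 37 C, were co-treated with compound and LipidTOX Red dye for 24 h at 37 C, then fixed with paraformaldehyde plus Hoechst 33342 and imaged by high-content microscopy for phospholipid accumulation.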

[18] = biological target: Nuclear receptor subfamily 1 group I member 2 (Rattus norvegicus) (UniProt Q9R1A7); assay: Rat pregnane X receptor (rPXR) activation by small molecules, qHTS assay (AID 1346983); conditions: rPXR luciferase reporter cells, One-Glo luminescence, 24 h; max activation: hits give high values; further: nearly all actives have a fitted effect of over 20% in size
Nuclear receptor subfamily 1 group I member 2 (Rattus norvegicus), sequence (Q9R1A7 whole entry, looked up): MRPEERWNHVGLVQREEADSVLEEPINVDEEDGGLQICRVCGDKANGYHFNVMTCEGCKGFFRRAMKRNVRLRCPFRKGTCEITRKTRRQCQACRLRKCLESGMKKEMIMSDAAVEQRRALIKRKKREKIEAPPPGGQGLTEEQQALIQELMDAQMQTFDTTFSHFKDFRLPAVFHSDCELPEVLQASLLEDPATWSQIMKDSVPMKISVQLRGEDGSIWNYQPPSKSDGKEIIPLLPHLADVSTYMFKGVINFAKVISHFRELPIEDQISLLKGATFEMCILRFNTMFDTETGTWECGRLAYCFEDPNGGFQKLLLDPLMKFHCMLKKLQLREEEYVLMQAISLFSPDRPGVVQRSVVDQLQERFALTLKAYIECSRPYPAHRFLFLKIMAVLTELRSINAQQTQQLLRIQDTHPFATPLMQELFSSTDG
Method in brief: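 Cell-based rPXR luciferase reporter assay, 2,000 cells per well, rested 5hr at 37 C before compound addition in DMSO, then 24 hr at 37 C. One-Glo reagent was added and luminescence read after 30 min at room temperature.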

[19] = qHTS assay to identify small molecule antagonists of the androgen receptor (AR) signaling pathway - cell viability counter screen (AID 743033; further: nearly all actives have a fitted effect of over 45% in size)
On the % scale 0 is the no-effect control and ±100 the full control effect.

CC(N)Cc1ccc(O)cc1 (centres undefined)
inactive: Potency [1] | Potency [2] | Potency [3] | Potency [4] | outcome [5] | Potency [6] | Potency [7] | outcome [8] | Potency [9] | Potency [10] | Potency [11] | Potency [12] | Potency [13] | Potency [14] | Potency (Aromatase (Homo sapiens)) | Potency [15] | Potency [16] | Potency [17] | max activation [18] -0.925%

O=C1CN(O)C(c2ccccc2)=c2cc(Cl)ccc2=N1
inactive: Potency [1] | Potency [2] | Potency [3] | Potency [4] | outcome [5] | Potency [6] | Potency [7] | outcome [8] | Potency [9] | Potency [10] | Potency [11] | Potency [19] | Potency [12] | Potency [13] | Potency [14] | Potency (Aromatase (Homo sapiens)) | Potency [15] | Potency [16] | Potency [17] | max activation [18] -6.23%

c1csc(C2(N3CCCCC3)CCCCC2)c1
inactive: Potency [1] | Potency [2] | Potency [3] | Potency [4] | outcome [5] | Potency [6] | Potency [7] | outcome [8] | Potency [9] | Potency [10] | Potency [11] | Potency [19] | Potency [12] | Potency [13] | Potency [14] | Potency (Aromatase (Homo sapiens)) | Potency [15] | Potency [16] | Potency [17] | max activation [18] -0.931%

CCON=O
inactive: Potency [1] | Potency [2] | Potency [3] | Potency [4] | outcome [5] | Potency [6] | Potency [7] | outcome [8] | Potency [9] | Potency [10] | Potency [11] | Potency [19] | Potency [12] | Potency [13] | Potency [14] | Potency (Aromatase (Homo sapiens)) | Potency [15] | Potency [16] | Potency [17] | max activation [18] -2.18%

CNc1ccc(C(=O)CC(O)CCC(C)C2OC(=O)CC(O)CC(=O)CC(O)CC(O)CC(O)CC(O)CC3(O)CC(O)C(C(=O)OC)C(CC(O[C@@H]4O[C@H](C)[C@@H](O)[C@H](N)[C@@H]4O)/C=C/C=C/C=C/C=C/C=C/C=C/C=C/C2C)O3)cc1 (some centres undefined)
inactive: Potency [1] | Potency [2] | Potency [3] | Potency [4] | outcome [5] | Potency [6] | Potency [7] | outcome [8] | Potency [9] | Potency [10] | Potency [11] | Potency [19] | Potency [12] | Potency [13] | Potency [14] | Potency (Aromatase (Homo sapiens)) | Potency [15] | Potency [16] | Potency [17] | max activation [18] -1.47%

CC(=O)OCC(=O)[C@H]1CC[C@H]2[C@@H]3CC[C@H]4C[C@H](O)CC[C@]4(C)[C@H]3C(=O)C[C@]12C
inactive: Potency [1] | Potency [2] | Potency [3] | Potency [4] | outcome [5] | Potency [6] | Potency [7] | outcome [8] | Potency [9] | Potency [10] | Potency [11] | Potency [19] | Potency [12] | Potency [13] | Potency [14] | Potency (Aromatase (Homo sapiens)) | Potency [15] | Potency [16] | Potency [17] | max activation [18] -0.613%
